Targets with a hit are over-represented here; the source holds about 8,800 in all. About 0.5% of all pairs of compound and target were hits. Values without a mark were called inactive.

Holding throughout (test): log2 fold change, soluble protein after heating vs DMSO (PISA); higher = thermal stabilisation; K562 lysate, 10 uM; active = over 0.2 and 3.5 SD of the protein, either way, in both replicates (recomputed)
Compound in test [1]: NCC(=O)Nc1ccc(-n2nc(C(F)(F)F)cc2-c2ccc3c(ccc4ccccc43)c2)cc1
The method in brief:
(§1)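 Dounce homogenisation of K562 pellets in PBS pH 7.4 with 1 mM MgCl2 produced a crude extract, used at 1 mg/mL protein. Exposure to 10 μM compound lasted 30 min, and aliquots were then heated for 3 min across 48°C-58°C, pooled and brought to 0.5% NP-40 at 4°C. The supernatant after 21,000xg for 90 min was quantified by TMTpro 16plex LC-MS/MS with channel sums equalised. Duplicate values are given as log-two fold change in thermal stability relative to solvent controls.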

Compound in a further test: O=C(CCCCCCC(=O)Nc1ccccc1)NO [vorinostat]
Summed up: as §1

Compound in the next test: O=C(O)c1ccc2c(c1)nc(Nc1cccc(Cl)c1)c1ccncc12 [silmitasertib]
The method in brief: as §1

Compound in test [2]: O=C1NC(=O)C(c2cnc3ccccn23)=C1c1cn2c3c(cc(F)cc13)CN(C(=O)N1CCCCC1)CC2
Summed up: as §1

Compound in another test: c1cn2cc(-c3ccc4cn[nH]c4c3)nc(Nc3ccc(N4CCOCC4)cc3)c2n1 [entospletinib]
The method in brief:
as §1

Sequence of UniProt Q53GQ0 (Q53GQ0 whole entry, looked up): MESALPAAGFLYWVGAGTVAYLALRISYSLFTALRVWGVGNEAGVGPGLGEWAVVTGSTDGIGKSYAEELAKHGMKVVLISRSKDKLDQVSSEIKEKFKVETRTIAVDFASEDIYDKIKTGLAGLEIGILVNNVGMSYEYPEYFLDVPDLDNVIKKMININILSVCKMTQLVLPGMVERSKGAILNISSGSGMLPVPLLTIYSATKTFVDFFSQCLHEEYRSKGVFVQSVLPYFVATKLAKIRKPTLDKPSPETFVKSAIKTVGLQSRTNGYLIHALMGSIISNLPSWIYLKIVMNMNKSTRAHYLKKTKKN
Sequence of UniProt Q14103 (Q14103 whole entry, looked up): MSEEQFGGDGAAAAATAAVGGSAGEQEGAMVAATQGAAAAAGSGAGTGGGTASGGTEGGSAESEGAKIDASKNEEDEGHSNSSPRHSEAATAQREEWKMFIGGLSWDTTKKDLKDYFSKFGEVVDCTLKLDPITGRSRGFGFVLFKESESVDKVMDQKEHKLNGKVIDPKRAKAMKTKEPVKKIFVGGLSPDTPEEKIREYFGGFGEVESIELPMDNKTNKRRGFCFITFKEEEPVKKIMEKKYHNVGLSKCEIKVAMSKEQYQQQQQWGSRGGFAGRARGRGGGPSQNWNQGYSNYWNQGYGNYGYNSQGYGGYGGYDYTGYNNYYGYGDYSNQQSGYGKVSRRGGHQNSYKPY
Sequence of UniProt Q9BUE6 (Q9BUE6 whole entry, looked up): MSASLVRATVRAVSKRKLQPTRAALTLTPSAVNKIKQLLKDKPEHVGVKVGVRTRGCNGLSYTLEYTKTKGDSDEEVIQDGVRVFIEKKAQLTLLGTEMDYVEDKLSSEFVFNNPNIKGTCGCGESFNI
Sequence of UniProt Q16836 (Q16836 whole entry, looked up): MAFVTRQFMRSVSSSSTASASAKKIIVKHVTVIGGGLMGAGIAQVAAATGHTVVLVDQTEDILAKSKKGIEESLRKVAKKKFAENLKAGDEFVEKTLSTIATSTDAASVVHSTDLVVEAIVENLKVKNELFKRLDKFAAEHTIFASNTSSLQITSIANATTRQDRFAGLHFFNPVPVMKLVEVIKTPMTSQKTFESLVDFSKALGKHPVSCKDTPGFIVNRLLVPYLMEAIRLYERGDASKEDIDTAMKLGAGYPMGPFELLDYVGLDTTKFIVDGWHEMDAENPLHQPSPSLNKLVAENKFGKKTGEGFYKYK
Sequence of UniProt P15104 (P15104 whole entry, looked up): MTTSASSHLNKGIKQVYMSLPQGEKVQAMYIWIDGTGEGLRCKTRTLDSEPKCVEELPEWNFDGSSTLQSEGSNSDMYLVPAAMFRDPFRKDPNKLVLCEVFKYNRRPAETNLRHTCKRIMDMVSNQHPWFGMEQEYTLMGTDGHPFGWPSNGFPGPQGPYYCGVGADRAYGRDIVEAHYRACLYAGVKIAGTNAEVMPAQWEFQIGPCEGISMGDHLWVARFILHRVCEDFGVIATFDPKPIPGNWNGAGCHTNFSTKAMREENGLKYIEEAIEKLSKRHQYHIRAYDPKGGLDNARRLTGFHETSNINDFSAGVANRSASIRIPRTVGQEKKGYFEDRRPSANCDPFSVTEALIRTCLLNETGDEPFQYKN
Sequence of UniProt O15550 (O15550 whole entry, looked up): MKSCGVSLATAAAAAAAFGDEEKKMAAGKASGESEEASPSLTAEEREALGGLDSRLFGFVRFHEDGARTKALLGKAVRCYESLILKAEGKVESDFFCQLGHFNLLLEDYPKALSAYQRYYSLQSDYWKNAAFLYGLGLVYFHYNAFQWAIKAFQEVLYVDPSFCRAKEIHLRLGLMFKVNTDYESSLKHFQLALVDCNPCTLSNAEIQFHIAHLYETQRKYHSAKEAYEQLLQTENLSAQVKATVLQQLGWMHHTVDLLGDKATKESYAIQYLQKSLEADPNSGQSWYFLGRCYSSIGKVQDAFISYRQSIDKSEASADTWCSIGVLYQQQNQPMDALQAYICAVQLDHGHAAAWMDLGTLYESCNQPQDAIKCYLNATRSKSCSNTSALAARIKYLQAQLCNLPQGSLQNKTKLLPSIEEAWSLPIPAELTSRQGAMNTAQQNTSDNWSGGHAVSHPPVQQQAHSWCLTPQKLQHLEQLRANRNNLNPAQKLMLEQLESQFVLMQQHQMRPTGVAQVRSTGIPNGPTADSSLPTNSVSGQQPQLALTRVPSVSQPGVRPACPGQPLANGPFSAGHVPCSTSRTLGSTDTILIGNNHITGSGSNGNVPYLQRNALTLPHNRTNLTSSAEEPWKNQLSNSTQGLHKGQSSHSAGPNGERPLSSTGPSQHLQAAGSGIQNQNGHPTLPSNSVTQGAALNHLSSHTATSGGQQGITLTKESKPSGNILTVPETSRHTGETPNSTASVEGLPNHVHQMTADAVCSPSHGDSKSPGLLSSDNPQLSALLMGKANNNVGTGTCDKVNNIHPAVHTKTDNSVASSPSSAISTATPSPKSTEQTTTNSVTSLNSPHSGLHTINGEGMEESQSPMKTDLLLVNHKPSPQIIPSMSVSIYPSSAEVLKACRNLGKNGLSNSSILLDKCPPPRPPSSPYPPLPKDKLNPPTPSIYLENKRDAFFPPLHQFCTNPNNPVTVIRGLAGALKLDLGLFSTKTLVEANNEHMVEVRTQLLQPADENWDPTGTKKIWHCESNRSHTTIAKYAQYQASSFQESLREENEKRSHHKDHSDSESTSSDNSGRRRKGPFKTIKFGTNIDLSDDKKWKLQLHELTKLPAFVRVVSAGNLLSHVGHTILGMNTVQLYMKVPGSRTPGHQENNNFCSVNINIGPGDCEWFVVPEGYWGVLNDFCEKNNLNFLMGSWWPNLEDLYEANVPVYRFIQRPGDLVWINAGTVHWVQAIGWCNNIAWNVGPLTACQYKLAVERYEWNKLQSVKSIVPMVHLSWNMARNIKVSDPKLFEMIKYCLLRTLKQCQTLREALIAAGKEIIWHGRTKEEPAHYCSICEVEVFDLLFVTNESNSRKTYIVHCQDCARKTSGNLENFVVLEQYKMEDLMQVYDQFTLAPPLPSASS
Sequence of UniProt Q6AI08 (Q6AI08 whole entry, looked up): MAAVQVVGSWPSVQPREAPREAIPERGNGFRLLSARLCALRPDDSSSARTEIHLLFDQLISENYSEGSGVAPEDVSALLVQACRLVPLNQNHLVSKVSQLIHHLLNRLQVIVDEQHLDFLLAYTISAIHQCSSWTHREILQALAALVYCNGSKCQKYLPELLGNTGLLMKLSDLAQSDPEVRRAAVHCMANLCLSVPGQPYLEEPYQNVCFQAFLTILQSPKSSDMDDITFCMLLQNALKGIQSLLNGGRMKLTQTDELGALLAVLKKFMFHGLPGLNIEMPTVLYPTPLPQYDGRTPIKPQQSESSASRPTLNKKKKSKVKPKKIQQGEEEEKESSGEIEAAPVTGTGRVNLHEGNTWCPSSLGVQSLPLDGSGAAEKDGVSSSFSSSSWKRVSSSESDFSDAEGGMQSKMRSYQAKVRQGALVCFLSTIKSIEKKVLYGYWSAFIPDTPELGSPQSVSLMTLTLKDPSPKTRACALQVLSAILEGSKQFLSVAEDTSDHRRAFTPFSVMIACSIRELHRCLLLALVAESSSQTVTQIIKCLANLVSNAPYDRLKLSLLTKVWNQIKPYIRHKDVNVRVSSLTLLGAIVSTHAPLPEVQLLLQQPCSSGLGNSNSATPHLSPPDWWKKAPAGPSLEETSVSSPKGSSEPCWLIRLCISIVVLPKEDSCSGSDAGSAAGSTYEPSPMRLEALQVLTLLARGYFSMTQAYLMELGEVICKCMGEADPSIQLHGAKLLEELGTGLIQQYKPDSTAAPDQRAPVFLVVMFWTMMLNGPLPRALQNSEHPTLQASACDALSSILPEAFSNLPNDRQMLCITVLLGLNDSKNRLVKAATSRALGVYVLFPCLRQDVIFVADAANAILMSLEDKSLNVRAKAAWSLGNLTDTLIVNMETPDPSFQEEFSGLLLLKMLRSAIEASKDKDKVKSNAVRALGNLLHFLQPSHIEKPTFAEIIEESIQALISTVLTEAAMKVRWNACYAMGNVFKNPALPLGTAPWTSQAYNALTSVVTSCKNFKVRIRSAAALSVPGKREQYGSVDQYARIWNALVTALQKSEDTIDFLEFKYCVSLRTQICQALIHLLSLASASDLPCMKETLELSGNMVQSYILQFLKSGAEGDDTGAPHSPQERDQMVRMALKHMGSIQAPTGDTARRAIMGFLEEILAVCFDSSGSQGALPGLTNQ
Sequence of UniProt P17096 (P17096 whole entry, looked up): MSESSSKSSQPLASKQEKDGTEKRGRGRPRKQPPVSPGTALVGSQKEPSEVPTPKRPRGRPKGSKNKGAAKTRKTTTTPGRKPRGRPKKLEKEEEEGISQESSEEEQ
Sequence of UniProt Q9H9Y4 (Q9H9Y4 whole entry, looked up): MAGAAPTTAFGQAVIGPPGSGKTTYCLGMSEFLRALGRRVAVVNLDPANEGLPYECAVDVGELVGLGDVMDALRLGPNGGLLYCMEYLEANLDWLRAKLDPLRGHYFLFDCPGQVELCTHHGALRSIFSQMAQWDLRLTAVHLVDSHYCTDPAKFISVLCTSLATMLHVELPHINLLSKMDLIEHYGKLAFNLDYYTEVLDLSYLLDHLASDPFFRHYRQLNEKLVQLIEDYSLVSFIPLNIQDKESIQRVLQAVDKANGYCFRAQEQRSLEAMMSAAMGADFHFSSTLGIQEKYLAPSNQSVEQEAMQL
Sequence of UniProt Q96AB3 (Q96AB3 whole entry, looked up): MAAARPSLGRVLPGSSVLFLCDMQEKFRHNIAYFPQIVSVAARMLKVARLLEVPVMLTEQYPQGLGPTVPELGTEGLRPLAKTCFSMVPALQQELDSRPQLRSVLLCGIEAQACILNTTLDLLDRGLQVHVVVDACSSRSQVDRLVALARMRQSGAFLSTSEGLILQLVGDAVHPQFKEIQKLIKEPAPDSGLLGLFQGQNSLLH
Sequence of UniProt Q9NVX0 (Q9NVX0 whole entry, looked up): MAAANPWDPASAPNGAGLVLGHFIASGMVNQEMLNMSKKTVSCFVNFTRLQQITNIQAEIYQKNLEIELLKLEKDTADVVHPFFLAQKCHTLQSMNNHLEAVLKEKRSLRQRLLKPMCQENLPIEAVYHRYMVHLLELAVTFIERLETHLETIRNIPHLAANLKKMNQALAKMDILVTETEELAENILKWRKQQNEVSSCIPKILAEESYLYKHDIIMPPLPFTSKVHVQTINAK

Turning to HEATR6 (UniProt Q6AI08), the log2 fold change is -0.005 in test [1]; -0.466 (active) with vorinostat; 0.047 with silmitasertib; -0.026 in test [2]; 0 in the test with entospletinib.
Take HSD17B12 (UniProt Q53GQ0): the log2 fold change is 0.025 in test [1]; -0.009 with vorinostat; -0.05 with silmitasertib; -0.078 in test [2]; 0.041 with entospletinib.
For HAUS7 isoform 2 (UniProt Q99871), the log2 fold change in test [1] is -0.091; with vorinostat, -0.416 (active); with silmitasertib, -0.029; in test [2], -0.026; with entospletinib, -0.124.
For KDM6A (UniProt O15550), in that order: 0.026, -0.299 (active), -0.059, -0.009 and -0.02.
The like results for GLUL (UniProt P15104) were, in that order, 0.008, 0.13, 0.006, -0.096 and 0.116.
For HMGA1 (UniProt P17096), in that order: 0.056, 0.111, 0.001, 0.038 and -0.011.
In the case of IFNGR1 (UniProt P15260), the log2 fold change in test [1] is 0.15; with vorinostat, 0.147; with silmitasertib, -0.006; in test [2], 0.046; in the test with entospletinib it was -0.042.
For HECW2 (UniProt Q9P2P5), in that order: -0.018, -0.058, 0.011, -0.004 and -0.09.
For GPN2 (UniProt Q9H9Y4), in that order: 0.006, -0.093, 0.009, -0.062 and 0.203.
For GTF2H1 (UniProt P32780), the log2 fold change is -0.019 in test [1]; -0.412 (active) in the test with vorinostat; 0 with silmitasertib; -0.024 in test [2]; 0.035 with entospletinib.
In the case of HNRNPD isoform 3 (UniProt Q14103), the log2 fold change in test [1] was 0.074; with vorinostat, 0.078; with silmitasertib it was 0.005; in test [2], 0.09; in the test with entospletinib, 0.
On to HADH isoform 2 (UniProt Q16836), for which the log2 fold change was 0 in test [1]; -0.029 in the test with vorinostat; 0.005 with silmitasertib; 0.006 in test [2]; 0.022 with entospletinib.
On to HAUS2 (UniProt Q9NVX0), for which the log2 fold change in test [1] was -0.052; in the test with vorinostat, -0.514 (active); in the test with silmitasertib, -0.037; in test [2], 0.039; with entospletinib it was -0.029.
For ISOC2 (UniProt Q96AB3), in that order: -0.064, 0.304 (active), -0.036, 0 and 0.033.
The like results for HELQ (UniProt Q8TDG4) were, in that order, -0.003, 0.001, 0.076, 0.017 and -0.103.
The like results for ISCA1 isoform 2 (UniProt Q9BUE6) were, in that order, -0.005, 0.043, 0.015, 0.004 and 0.071.

For the origin of these results see the supplement of paper PMC10849652.
